Source: PubChem BioAssay
The source made the active and inactive calls. Unless noted, the rule behind the calls is not given here.

What was measured:
[1] = system: Wnt5a (protein binding on small-molecule microarray); experiment: small molecules binding Wnt5a protein – biophysical, small-molecule microarray, 635/667 nm fluorescence, primary screen (AID 1142); details: 635 nm fluorescence, higher = more signal;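 note: fluorescence read at 667 nm with signal to noise per printed feature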
[2] = ATP-based viability of Huh7 replicon cells – cell-based, CellTiter-Glo luminescence, basal, 48 h, cytotoxicity control for HCV replication inhibitor project, primary screen (AID 1143); details: higher = more signal, called active from +8 up or from −8 down;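 note: Huh7 hepatoma cells carrying a hepatitis C replication reporter with no stimulus; test concentration not given here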
[3] = Pseudomonas biofilm growth suppression – PAO1 strain, BacTiter-Glo luminescence, LB-PBS, primary screen (AID 1144); details: P. aeruginosa PAO1 biofilm, 12 h, higher = more signal
[4] = basal CRE-LacZ reporter activity in PC12 – cell-based, unstimulated, primary screen (AID 1145); details: no forskolin, luminescence, 4.5 h, higher = more signal, called active from +8 up or from −8 down
[5] = forskolin-driven CRE-LacZ activity in PC12 – cell-based, CRE-LacZ reporter, forskolin-stimulated, primary screen (AID 1146); details: luminescence, 4.5 h, higher = more signal, called active from +8 up or from −8 down;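 note: PC12 cells with 6xCRE LacZ reporter stimulated by forskolin 10 µM; beta-galactosidase reporter signal reflecting CREB driven transcription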
[6] = biological target: Streptavidin (Streptomyces avidinii) (UniProt P22629); experiment: compounds binding control protein streptavidin – biophysical, small-molecule microarray, 635/667 nm fluorescence, artefact control for SMM compound annotation, primary screen (AID 1147); details: higher = more signal;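 note: signal reflects streptavidin binding to arrayed compounds as a control protein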
Sequence of Streptavidin (Streptomyces avidinii) (P22629 whole entry, looked up): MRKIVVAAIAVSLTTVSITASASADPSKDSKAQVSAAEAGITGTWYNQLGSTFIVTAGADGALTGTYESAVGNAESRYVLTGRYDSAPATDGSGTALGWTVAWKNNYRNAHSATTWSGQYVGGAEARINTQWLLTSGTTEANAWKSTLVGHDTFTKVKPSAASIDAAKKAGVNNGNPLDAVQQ

[7] = probe aInhba binding on compound microarray – biochemical, small-molecule microarray, 635/667 nm fluorescence, primary screen (AID 1148); details: higher = more signal;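 note: score merges 667nm spot fluorescence with signal-to-noise for antibody binding to printed compounds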
Torsin-1A (Homo sapiens) [8] = biological target: Torsin-1A (Homo sapiens) (UniProt O14656); experiment: TOR1A wild-type binding on microarray – cell lysate, small-molecule microarray, lysate, 635/667 nm, primary screen (AID 1149); details: COS7 hTOR1A-WT lysate, 635 nm fluorescence, higher = more signal
Sequence of Torsin-1A (Homo sapiens) (O14656 whole entry, looked up): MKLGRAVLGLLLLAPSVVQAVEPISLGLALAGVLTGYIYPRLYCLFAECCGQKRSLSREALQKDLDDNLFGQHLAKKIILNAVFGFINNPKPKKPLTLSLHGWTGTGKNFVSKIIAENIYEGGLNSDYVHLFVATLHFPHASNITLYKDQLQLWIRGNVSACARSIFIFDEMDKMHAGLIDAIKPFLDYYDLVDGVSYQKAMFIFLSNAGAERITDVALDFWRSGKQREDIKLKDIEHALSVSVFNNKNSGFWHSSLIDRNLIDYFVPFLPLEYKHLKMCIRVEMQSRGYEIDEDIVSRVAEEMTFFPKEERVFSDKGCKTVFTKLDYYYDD

Torsin-1A (Homo sapiens) [9] = biological target: Torsin-1A (Homo sapiens) (UniProt O14656); experiment: torsin A mutant lysate binding on microarrays – cell lysate, small-molecule microarray, COS7 lysate, 635/667 nm fluorescence, primary screen (AID 1150); details: COS7 hTOR1A mutant lysate, 635 nm fluorescence, higher = more signal;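 note: score pools 667 nm emission and signal to noise measuring lysate protein binding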
[10] = system: Sonic hedgehog protein (Shh); experiment: Sonic hedgehog microarray binding compounds – biochemical, small-molecule microarray, 635/667 nm fluorescence, primary screen (AID 1151); details: 635 nm fluorescence, higher = more signal;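 note: Shh protein binding to compounds spotted on small-molecule microarray slides; score combines spot fluorescence intensity with signal-to-noise across triplicate slides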

| SMILES | composite z-score [1] | z-score [2] | z-score [3] | z-score [4] | z-score [5] | composite z-score [6] | composite z-score [7] | composite z-score (Torsin-1A (Homo sapiens) [8]) | composite z-score (Torsin-1A (Homo sapiens) [9]) | composite z-score [10] |
| --- | --- | --- | --- | --- | --- | --- | --- | --- | --- | --- |
| COc1cc2c(cc1O)C(C)N(Cc1sc3ccccc3c1Cl)CC2 (stereo not given) | -0.434 | -0.693 (inactive) | -0.432 (inactive) | -0.258 (inactive) | -0.487 (inactive) | 0.105 | 0.0021 | -1.22 | -1.28 | -0.985 |
| C=C(C(=O)CC[C@@H](OC(=O)c1ccccc1-c1ccccc1C(=O)O)c1cccc(OCCO)c1)C(C)C | 0.655 | 0.954 (inactive) | -0.417 (inactive) | 2.16 (inactive) | 2.88 (inactive) | -0.364 | 0.0391 | 2.85 | 1.59 | 1.95 |
| COc1ccc(NN2C(C(O)c3ccc(F)cc3)C=CC3C(=O)N(C4CCCCC4)C(=O)C32)cc1 (stereo not given) | 0.0942 | -0.591 (inactive) | -0.796 (inactive) | 1.24 (inactive) | 1.08 (inactive) | 1.58 | 0.112 | 0.638 | 0.197 | 0.244 |
| C=CCNC(=O)[C@H]1[C@@H]2C(=O)O[C@@H](c3ccccc3)[C@@H](c3ccccc3)N2[C@@H](c2ccc(OCCO)cc2)[C@]12C(=O)Nc1ccc(C#Cc3ccc(OC)cc3)cc12 | 0.4 | -3.41 (inactive) | -0.832 (inactive) | 0.478 (inactive) | 0.237 (inactive) | 0.918 | 0.165 | 0.44 | 0.471 | 0.974 |
| CCOC(=O)C[C@H]1[C@H](OC(=O)c2ccc(-c3ccccc3)cc2)[C@@H](NC(=O)C2CCCCC2)c2cc(OCCCO)ccc2N1C(=O)Cc1ccc(OC)cc1 | -0.12 | -0.137 (inactive) | -0.105 (inactive) | -0.155 (inactive) | -0.185 (inactive) | 0.226 | -0.0259 | 0.061 | 0.391 | 0.106 |
| CCCC1(C(=O)OC)C=C2C(=C(C(C)C)C(=O)C2C)CN1 (stereo not given) | -0.0597 | -0.349 (inactive) | 0.2 (inactive) | 0.786 (inactive) | -0.645 (inactive) | -0.481 | -0.0791 | -0.814 | 0.29 | -0.182 |
| COC(=O)[C@@]1(Cc2ccc(F)cc2)[C@H]2c3cc(C(=O)N(C)C)n(Cc4cccc5ccccc45)c3C[C@H]2CN1C(=O)c1ccccc1 | 1.23 | -0.741 (inactive) | 0.529 (inactive) | 0.0075 (inactive) | 0.287 (inactive) | 0.0609 | 0.115 | 0.639 | 1.49 | -0.685 |
